# Source: the supplement of paper PMC6555819
# System: VDR:RXRa (NR concentration 270 nM, RXRa partner concentration 90 nM)
# Experiment: PBM binding z-score (relative to random genomic background probes); higher = stronger binding; sequences stand for … in GC…GCGATTGACAGCGTAGAATGAAGG
# Experimental: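 Protein-binding microarray (Agilent 4x180K custom design, double-stranded 60-nt probes: 5' GC cap, 34-nt variable region, 24-nt constant primer region; full probe sequence given). Purified or IVT nuclear receptor:RXRα heterodimers (3:1 NR:RXRα, mostly 270:90 nM) or homodimers were incubated for 1 h in PBS with 2% milk and no ligand, then detected with Alexa488 antibodies. Fluorescence from o1-orientation probes (~5 replicates averaged) was converted to z-scores against 500 random hg19 background probes. Variable regions are seed direct-repeat (DR0–DR5) sites, all their single-nucleotide variants and half-site ablations.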
row,Sequence,PBM binding z-score
1,CCTACTGGGCCAAGGTCATTGGTCAGTCAAAGCA,3.39
2,GATACAGGTTCAAGGCCAGAGTACGCGTATTGAT,3.41
3,TCTAGTTGGTCACGGAGGTTACACACGACGGGTA,3.16
4,TTACCCAGGTGAAAGGTCGTTGATGCACGCCTTG,3.08
5,TTAGCAAGGTGAAGGTCGTTGATCCCTCTGTAGA,0.964
6,AGAATGAGGTTAAGAGCAGGGAAACAGAATACAT,0.967
7,ATCGAAAGGTCGACGAGGCGAGTATACACCGTTT,3.79
8,TTACCAACGTGAAGGTCGTTGATCCCTCTGTAGA,1.09
9,CCTGCTAGGGCATGGTCAGCTAATCTACAGTATG,-0.579
10,GCATATCGGTAATACAAGGTGAAAGTCCGATTGT,0.0318
11,CGCACGAGGGCATGAGTTGATAGCAAATGCCGAT,1.27
12,ATCGAAAGGTCGAAGGTGAGTATCCCCACCCGAA,2.53
13,CGGCCAAGGTCATAGGAGGTCAGTGAAGACAGAT,6.19
14,CGAACTAGTTCATCCAGGACAGTGAATACATTGA,2.23
15,AGAACGAGGGCAATGAGTTGATAGCCCGGGTGGC,4.73
16,ACAGACAGGTGAGTGAAGGTATCTCAGCTGGACG,-0.617
17,ACTAGTTGGTCAGCTGAAGTCACACACAATTCGG,-0.103
18,TCAGACAGGTGAAGGTGACTCAGGTACGCAGTCG,1.04
19,CGTCAAAGTTCAACTAAGGCAACGTAAAGCACGC,4.19
20,TAGCCTAGGTCATTGGGCCAGGATAGTACGCATC,1.85

row,Sequence,PBM binding z-score
1,CGTCAATGTTCAAGGTAACGTAACAGAAAGCAGC,0.0627
2,TGAATGCGGTTATAAGATCAGGGAACGTTGCAAA,-0.0836
3,CCCACTGGGCCAAAGGTCATTGATTCCAATGCTC,4.73
4,CCAGACAGGTGAGAAGTTAACTCAGCCTCGATTA,-0.0797
5,GCTAGTTGTTCAGTAAAAGGTCACACACCGGTCG,3.93
6,GCTGCTAGGTCAGGTGGGTCAGCTAACGGGTACG,2.75
7,TAGCCTAGGTCAAATCGGGCCAGTATACGCTATA,2.7
8,CCTAGTTGGGCAAGGTCACACACGCTATAGGTAC,3.84
9,CAAACTAAGTCAAGAGGTCAAAGTCCGCTTCCCG,5.15
10,TCTTGAAGATCAACAGGAGGTTAAGAAAGATCGA,0.872
11,AGAACGAGGGCAAAGAGTTGATAGCACGGGTGGC,4.29
12,CAAACTAGGTCACGAAAGGTCTAAGTCGAATGAC,3.75
13,GGAACGAGGGCAAAGTTGATAGCTTCTGTCGACG,1.09
14,TCTTGTCGATCAAAGGTTAAGAAAGCCGAAGCCT,1.27
15,GCTGCTGGGTCAACTGATGGTCAGCTAAAGCTCG,1.82
16,TCGAGTAGGTTAGTCGCGGCATTCAGCCAACATA,-0.415
17,CTCGAAAGGTCGTGCTCAGGTGAGTAAACCAAAC,2.99
18,GCTATTAATTGAAAGGGCAACCGAATGATTCTCG,0.257
19,CAAACTAGGTCAAGAGGTCACAGTCCGCTTCCCG,5.92
20,CAAACTAGGTCAATAGGTCAAAGTCCGCTTCCCG,4.64
